# PrP 5UTR inh: suppresses PrP 5' UTR mRNA reporter expression. cell-based PrP 5' UTR mRNA reporter, plate reader. inhibition, % (test concentration not listed). actives 0.35% (n = 340,000); in the data active means inhibition above about 52%; further: 0 = median of the neutral control wells
# PriA SSB inh: K. pneumoniae PriA-SSBct interaction inhibition | inhibition, % at 33 µM | AlphaScreen SSBct-PriA binding, biotinylated peptide | AID 1272365 | actives 0.6% (n = 430,000); in the data active means inhibition mostly above about 37%, no sharp cut-off; inactive means mostly below about 20%;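 further: plate controls were negative control peptide for no effect and reference peptide for full effect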
# PrPC surface inh: inhibitors of human cell surface prion protein PrPC. P04156. TR-FRET read-out. inhibition, % at 13.8 µM. actives 0.43% (n = 370,000). AID 720596; in the data active means inhibition above about 24%; further: 0% = median of the test wells and 100% = reference compound wells
# MazEF act: increases E. coli MazEF RNase cleavage of RNA | actives 0.32% (n = 350,000) | activation, % at 20 µM | FAM/BHQ RNA-DNA oligo cleavage fluorescence, 5 h | P0AE70; in the data active means activation above about 50%
# Target sequence (P0AE70 whole entry, looked up): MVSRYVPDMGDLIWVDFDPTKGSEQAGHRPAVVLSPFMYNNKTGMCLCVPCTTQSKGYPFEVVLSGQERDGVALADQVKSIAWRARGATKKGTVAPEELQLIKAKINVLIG
# PfHsp40 yeast: compounds rescuing yeast from Plasmodium falciparum HSP40 toxicity. S. cerevisiae expressing PfHsp40, growth rescue, ATP luminescence. growth rescue, % at 12.5 µM. actives 0.68% (n = 340,000). AID 504582; in the data active means growth rescue above about 28%, passing the limit was not always enough;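 further: yeast W303a lacking pdr1 and pdr3 grown in galactose medium; growth measured after three days at 30 °C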
# * = called active by the depositor; . = not tested or not shown; + = active, no number. An excerpt weighted towards active compounds, which were near 1.8% of everything screened.
SMILES,PrP 5UTR inh,PriA SSB inh,PrPC surface inh,MazEF act,PfHsp40 yeast
COc1ccc(NC(=O)Cn2nnc(-c3ccccc3NC(=O)c3cccs3)n2)cc1,-18.2,2.4,9.7,41.6,64.7*
Oc1cc(O)cc(-c2cc3ccc(O)cc3o2)c1,1.8,1.9,4.4,-7.8,2.9
COc1ccc2c(c1)[nH]c1c(N3CCN(Cc4ccc5c(c4)OCO5)CC3)ncnc12,-1.7,5.6,5.9,-4.0,1.0
O=C(CSc1cccc2cccnc12)NCCc1ccc(Cl)cc1,.,77.0*,.,.,.
CCOc1ccccc1NC(=O)CSc1ccc(-c2ccccn2)nn1,.,115.5*,.,.,.
COc1ccc(C(C)=NOC/C(O)=C(\C#N)c2nc3ccccc3[nH]2)c(OC)c1,.,-10.0,.,.,.
Cc1cc(C)c(S(=O)(=O)NCC2CCN(C3CCCC3)CC2)cc1C,.,-9.0,.,.,.
CCC(Sc1nc2ncccc2[nH]1)C(=O)NC1CCC(C)CC1 (stereo not given),-17.6,-3.9,5.5,138.2*,0.4
CSc1ccc(CN2CCC(C)(Oc3ccccc3F)C2)cc1 (stereo not given),.,.,-6.5,.,.
Cc1ccc(C(=O)N/C(=C\c2ccc3c(c2)OCO3)C(=O)N2CCOCC2)cc1,-27.3,-15.9,-4.5,-1.4,-0.2
Fc1ccc(-[n+]2nc(Nc3ccccc3)sc2-c2c(Cl)cccc2Cl)cc1,-23.8,45.5*,1.7,-1.1,0.1
Fc1ccccc1Nc1ncnc2c1nnn2Cc1ccccc1,-5.6,-6.4,0.3,-4.3,2.0
N#Cc1ccc(-c2cccnc2)nc1SCC(=O)c1ccccc1,-79.5,-1.1,-1.8,+,0.7
COc1ccc(OC(=O)c2ccncc2)cc1,-14.6,-6.2,-3.5,-3.9,0.1
CCSc1ccccc1C(=O)Nc1nnc(Cc2cccs2)o1,.,40.0*,.,.,.
O=C(O)C/C(=C\c1cccc(NC(=O)c2ccccc2Cl)c1)c1nc2ccccc2s1,-25.0,-11.4,-8.4,-15.3,28.0*
COc1cc(C(=O)Nc2c(-c3ccccn3)c(=O)c3ccccc3n2C)cc(OC)c1OC,.,-2.0,.,.,.
Cc1cc(O)cc(O)c1C=NCc1ccco1,-21.0,0.7,-2.8,90.2*,-1.1
CCCN1CCCc2cc(CCNS(=O)(=O)CC)ccc21,.,46.0*,.,.,.
Cc1ccc(S(=O)(=O)N(C)c2c(C)ccc(S(=O)(=O)N3CCN(C)CC3)c2C)cc1,-3.0,16.8,-11.9,-4.1,49.5*
Cc1ccc(S(=O)(=O)Nc2cc(Cl)c(O)c3ncccc23)cc1,21.7,45.1*,-17.7,-14.9,-2.4
COc1ccccc1-n1cc(-c2ccccc2)[nH]c1=S,-22.6,-4.3,-2.6,12.0,0.3
Cc1c(C(=O)NC2CCCc3ccccc32)oc2ccccc12 (stereo not given),-7.0,-3.7,0.8,-12.2,0.9
CC(C)=CCC/C(C)=C/CNC(=O)C[C@H]1C[C@H](C(=O)N2CCCCC2)[C@@]2(CCc3ccccc3)c3[nH]c4cc(-c5ccco5)ccc4c3CCN2C1=O,-9.7,-0.1,.,75.4*,-0.5
COc1ccc(C)c2sc(N(CCN3CCOCC3)C(=O)c3ccc(C)c(C)c3)nc12,.,31.0,.,.,.
SMILES,PrP 5UTR inh,PriA SSB inh,PrPC surface inh,MazEF act,PfHsp40 yeast
N#Cc1ccc(-c2c(-c3ccccc3)ncc3cc(F)ccc23)cc1,-38.0,-4.4,5.8,-5.8,124.4*
Cc1cc(=O)n(Nc2ccccc2)c(O)c1C#N,.,.,1.0,3.7,.
O=C(c1ccc(N2CCN(C(=O)c3ccccc3Br)CC2)cc1)c1cccc(F)c1,8.7,-20.8,5.9,-13.0,34.4*
O=C(Nc1nc(-c2ccccc2)cs1)c1ccc(N2CCOCC2)c([N+](=O)[O-])c1,-27.1,19.9,.,12.8,0.0
COc1ccc(NC(=O)Cc2csc(Nc3cccc(Cl)c3)n2)c(OC)c1,.,16.0*,.,.,.
O=C1CC(C(=O)Nc2ccc(C(F)(F)F)cc2)n2c(nc3ccccc32)N1 (stereo not given),.,4.0,.,.,.
Cc1cc2cc(C#N)c(SCC(=O)Nc3nonc3C)nc2cc1C,-39.9,-8.7,0.6,62.6*,2.5
CCCN1CCCc2cc(CCNS(=O)(=O)CCc3ccc(OC)cc3)ccc21,.,60.0*,.,.,.
CNC(=O)Nc1cccc(-c2cc(-c3c(Cl)cccc3Cl)no2)c1,3.7,-0.1,8.1,20.7,0.0
O=C(Nc1nc2ccc([N+](=O)[O-])cc2s1)c1ccccc1F,.,4.0,.,.,.
Cc1ccc(S(=O)(=O)N2CCN=C2SCc2ccc(Cl)c(Cl)c2)cc1,-29.7,-8.0,2.2,+,-1.8
O=C(Cc1csc(NC(=O)Nc2ccc(Cl)cc2)n1)NCCc1c[nH]c2ccccc12,.,52.0*,.,.,.
CCSc1ccc(CC(=O)Nc2ccc(-c3nc4ccccc4[nH]3)cc2)cc1,.,-1.0,.,.,.
Cc1nc(N2CCc3ccccc3C2)[nH]c(=O)c1Cc1ccccc1,-3.4,-4.5,4.7,-3.6,1.4
CC(Cc1ccccc1)/[N+]([O-])=C\c1ccc(C(F)(F)F)cc1 (stereo not given),-38.1,46.0*,0.0,-22.6,-0.5
O=c1[nH]cnc2nc[nH]c12,.,-9.0,.,.,.
COc1ccc(S(=O)(=O)N(C(=O)c2ccncc2)c2ccc(OC(=O)c3ccncc3)cc2)cc1,-23.3,-8.0,6.3,4.1,515.1*
Cc1ccc([C@H]2C(C(=O)O)=CC[C@@H](c3cccc(Cl)c3)N2S(=O)(=O)c2ccc(C)cc2)cc1,-8.6,-5.5,-5.9,-9.6,212.6*
CCCCCc1ccc(OCCCC[n+]2cccc(C)c2)c(CCCCC)c1,-12.1,-16.4,8.9,0.5,95.3*
Cc1c(C(=N)C(C#N)C#N)c(=N)oc2c1ccc1ccccc12,-31.6,70.0*,-9.5,15.9,-0.1
COc1ccc(-c2nnc(N3CCC(C)CC3)c3ccccc23)cc1,-7.9,-4.3,-0.4,5.5,-0.3
O=C(CN1/C(=C(/O)c2ccccc2)C(=O)c2ccccc2S1(=O)=O)c1ccccc1,-18.7,.,-6.5,2.5,79.8*
O=S(OCCN1CCOCC1)C(c1ccccc1)c1ccccc1 (stereo not given),-7.7,12.9,-4.0,10.5,109.4*
O=C(O)C(c1ccccc1)n1c(O)c(C=C2C=Nc3ccccc32)sc1=S (stereo not given),.,16.0,.,.,.
COCCn1cc(NC(=O)Nc2cccc(C)c2C)c2ccccc21,.,7.0,.,.,.
Cc1cc(C)c(S(=O)(=O)N2CCOC23CCN(S(=O)(=O)c2ccc(F)c(C)c2)CC3)c(C)c1,.,-15.0,.,.,.
CCCCOCCCNC(=O)C[C@H]1C[C@@]2(C(=O)OC)C(=C[C@H](C3CCCC3)O[C@@H]2C)N(Cc2ccc(Cl)cc2Cl)C1=O,.,.,4.9,.,.
Cc1ccc2nc(C)c(C(=O)NN=Cc3ccccc3[N+](=O)[O-])cc2c1,.,-0.4,.,.,.
CN(C)C(=O)N1CCC(C(=O)NC2CCCCCCC2)CC1,-22.3,-14.9,-2.6,0.9,33.1*
O=C(C1CCN(c2ccc([N+](=O)[O-])c3cccnc23)CC1)N1CCCCCC1,.,61.5,.,.,.

# Source: PubChem
